According to paper PMC7862700, “An all-to-all approach to the identification of sequence-specific readers for epigenetic DNA modifications on cytosine”:

How the values were obtained:
Assay in all cases: DAPPL (digital affinity profiling via proximity ligation, sequencing); 10 mM Tris-HCl pH 7.5, 50 mM NaCl, 1 mM DTT, 4% glycerol, room temperature, 30 min; GST-TFs on glutathione beads, 16-mer random dsDNA library, 0.1% formaldehyde crosslink after washing; high values mean tight binding
Conditions in all cases: protein: recombinant; tags: N-terminal GST; dsDNA, one strand shown
ERF = molecular target: T1, ERF (Homo sapiens, UniProt P50548 1-548)
T1 sequence: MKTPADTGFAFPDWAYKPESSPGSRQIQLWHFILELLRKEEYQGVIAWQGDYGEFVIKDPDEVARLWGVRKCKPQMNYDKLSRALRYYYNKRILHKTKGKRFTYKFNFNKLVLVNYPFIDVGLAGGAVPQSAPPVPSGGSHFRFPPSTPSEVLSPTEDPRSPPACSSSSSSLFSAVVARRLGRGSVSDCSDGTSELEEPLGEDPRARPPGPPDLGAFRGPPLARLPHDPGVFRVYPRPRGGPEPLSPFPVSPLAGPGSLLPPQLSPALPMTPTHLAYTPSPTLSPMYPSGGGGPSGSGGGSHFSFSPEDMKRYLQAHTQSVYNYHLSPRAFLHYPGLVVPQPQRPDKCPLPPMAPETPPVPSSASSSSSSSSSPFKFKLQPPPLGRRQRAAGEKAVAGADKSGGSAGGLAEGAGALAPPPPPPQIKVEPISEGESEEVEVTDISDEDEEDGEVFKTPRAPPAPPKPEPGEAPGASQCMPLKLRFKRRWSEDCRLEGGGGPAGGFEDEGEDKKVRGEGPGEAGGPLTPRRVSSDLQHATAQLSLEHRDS
How it was run: (§1)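 Sequencing on an Illumina NextSeq500 followed washing, crosslinking with 0.1% formaldehyde, proximity ligation (BsaI/T4 ligase, 1 h, 37 °C) and PCR amplification of pools that had been incubated for 30 min at room temperature with 200 nmole of a random double-stranded 16-mer DNA library in Tris/NaCl/DTT/glycerol buffer. Each pool held DNA-barcoded human transcription factors, expressed in yeast as GST fusions and captured on glutathione beads, plus a tag-only sample. Binding signal is a hexamer's read frequency for a factor divided by its frequency in the tag-only sample.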

ETV3L = molecular target: T2, ETV3L (Homo sapiens, UniProt Q6ZN32 1-361)
T2 sequence: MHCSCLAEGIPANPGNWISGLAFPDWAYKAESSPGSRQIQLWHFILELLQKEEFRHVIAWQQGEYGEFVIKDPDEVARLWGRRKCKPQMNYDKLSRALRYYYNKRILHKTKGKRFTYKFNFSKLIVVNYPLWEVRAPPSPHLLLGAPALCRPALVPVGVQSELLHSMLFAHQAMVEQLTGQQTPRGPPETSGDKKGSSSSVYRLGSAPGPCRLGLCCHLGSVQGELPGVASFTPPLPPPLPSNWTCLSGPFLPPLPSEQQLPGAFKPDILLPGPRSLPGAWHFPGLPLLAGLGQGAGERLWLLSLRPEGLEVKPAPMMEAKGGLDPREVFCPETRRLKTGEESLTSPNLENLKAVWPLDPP
How it was run: as §1

ETS2 = molecular target: T3, ETS2 (Homo sapiens, UniProt P15036 1-469)
T3 sequence: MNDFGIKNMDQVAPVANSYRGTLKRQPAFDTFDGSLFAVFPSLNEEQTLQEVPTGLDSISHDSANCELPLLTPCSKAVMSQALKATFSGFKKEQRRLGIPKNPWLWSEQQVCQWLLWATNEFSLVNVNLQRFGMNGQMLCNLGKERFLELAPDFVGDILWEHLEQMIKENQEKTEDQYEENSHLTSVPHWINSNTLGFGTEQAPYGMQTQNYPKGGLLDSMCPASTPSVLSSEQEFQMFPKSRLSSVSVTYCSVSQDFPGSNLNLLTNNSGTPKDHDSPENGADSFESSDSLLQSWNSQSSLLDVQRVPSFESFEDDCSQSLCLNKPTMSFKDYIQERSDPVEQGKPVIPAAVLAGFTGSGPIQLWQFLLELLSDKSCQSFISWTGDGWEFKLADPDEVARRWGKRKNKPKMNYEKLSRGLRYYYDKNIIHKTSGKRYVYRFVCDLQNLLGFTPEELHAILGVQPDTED
How it was run: as §1

SPDEF = molecular target: T4, SPDEF (Homo sapiens, UniProt O95238 1-335)
T4 sequence: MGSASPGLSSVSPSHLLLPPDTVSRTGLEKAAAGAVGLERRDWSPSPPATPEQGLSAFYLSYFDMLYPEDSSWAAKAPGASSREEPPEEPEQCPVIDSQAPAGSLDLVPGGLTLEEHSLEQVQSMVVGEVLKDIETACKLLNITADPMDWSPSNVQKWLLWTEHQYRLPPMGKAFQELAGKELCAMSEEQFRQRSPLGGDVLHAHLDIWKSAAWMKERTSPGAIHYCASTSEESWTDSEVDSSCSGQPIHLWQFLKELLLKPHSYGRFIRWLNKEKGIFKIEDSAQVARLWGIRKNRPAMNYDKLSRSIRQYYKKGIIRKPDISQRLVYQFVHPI
How it was run: as §1

ETV7 = molecular target: T5, ETV7 (Homo sapiens, UniProt Q9Y603 1-341)
T5 sequence: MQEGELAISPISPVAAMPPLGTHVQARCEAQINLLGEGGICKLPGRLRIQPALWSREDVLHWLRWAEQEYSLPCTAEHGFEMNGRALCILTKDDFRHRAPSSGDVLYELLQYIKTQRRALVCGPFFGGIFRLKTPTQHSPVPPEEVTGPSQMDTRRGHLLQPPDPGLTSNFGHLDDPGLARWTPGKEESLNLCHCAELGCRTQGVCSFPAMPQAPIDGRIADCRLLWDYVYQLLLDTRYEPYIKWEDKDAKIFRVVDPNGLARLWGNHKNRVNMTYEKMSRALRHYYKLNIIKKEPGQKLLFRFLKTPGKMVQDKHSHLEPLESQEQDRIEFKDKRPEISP
How it was run: as §1

ELF5 = molecular target: T6, ELF5 (Homo sapiens, UniProt Q9UKW6-2 1-255)
T6 sequence: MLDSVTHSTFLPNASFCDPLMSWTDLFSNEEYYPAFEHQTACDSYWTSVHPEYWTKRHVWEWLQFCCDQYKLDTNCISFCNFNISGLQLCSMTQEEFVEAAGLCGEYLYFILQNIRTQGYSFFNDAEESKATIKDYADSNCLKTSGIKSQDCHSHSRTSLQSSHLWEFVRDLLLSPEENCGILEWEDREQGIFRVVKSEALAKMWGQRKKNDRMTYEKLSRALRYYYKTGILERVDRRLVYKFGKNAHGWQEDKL
How it was run: as §1

ETV3 = molecular target: T7, ETV3 (Homo sapiens, UniProt P41162-2 1-143)
T7 sequence: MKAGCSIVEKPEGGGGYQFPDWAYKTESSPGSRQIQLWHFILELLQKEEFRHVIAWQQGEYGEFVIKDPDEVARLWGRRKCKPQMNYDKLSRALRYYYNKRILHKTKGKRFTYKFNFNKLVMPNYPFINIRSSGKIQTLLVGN
How it was run: as §1

ETV6 = ETV6 (Homo sapiens, UniProt P41212 1-452)
Chain of ETV6 (P41212 whole entry): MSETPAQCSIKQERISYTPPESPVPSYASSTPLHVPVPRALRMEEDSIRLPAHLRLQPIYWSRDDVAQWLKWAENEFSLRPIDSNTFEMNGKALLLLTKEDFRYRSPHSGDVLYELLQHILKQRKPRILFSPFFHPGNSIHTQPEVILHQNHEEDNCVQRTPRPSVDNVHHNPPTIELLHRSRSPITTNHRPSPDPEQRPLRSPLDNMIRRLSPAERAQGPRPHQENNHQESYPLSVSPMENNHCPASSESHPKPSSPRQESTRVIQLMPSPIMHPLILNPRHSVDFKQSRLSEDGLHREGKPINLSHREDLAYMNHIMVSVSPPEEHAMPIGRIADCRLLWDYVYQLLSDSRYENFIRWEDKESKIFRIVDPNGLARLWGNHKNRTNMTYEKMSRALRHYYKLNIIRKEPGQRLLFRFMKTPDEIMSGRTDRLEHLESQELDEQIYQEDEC
How it was run: as §1

Row | Sequence | binding signal (ERF) | binding signal (ETV3L) | binding signal (ETS2) | binding signal (SPDEF) | binding signal (ETV7) | binding signal (ELF5) | binding signal (ETV3) | binding signal (ETV6)
1 | TTAAAT | 1.1 fold enrichment (6-mer frequency, TF over GST control) | 1.22 fold enrichment (6-mer frequency, TF over GST control) | 1.19 fold enrichment (6-mer frequency, TF over GST control) | 1.16 fold enrichment (6-mer frequency, TF over GST control) | 1.21 fold enrichment (6-mer frequency, TF over GST control) | 1.08 fold enrichment (6-mer frequency, TF over GST control) | 1.15 fold enrichment (6-mer frequency, TF over GST control) | 1.23 fold enrichment (6-mer frequency, TF over GST control)
2 | CCTGTG | 1.08 fold enrichment (6-mer frequency, TF over GST control) | 1.02 fold enrichment (6-mer frequency, TF over GST control) | 1.03 fold enrichment (6-mer frequency, TF over GST control) | 1.02 fold enrichment (6-mer frequency, TF over GST control) | 1.07 fold enrichment (6-mer frequency, TF over GST control) | 1.06 fold enrichment (6-mer frequency, TF over GST control) | 1.07 fold enrichment (6-mer frequency, TF over GST control) | 1.06 fold enrichment (6-mer frequency, TF over GST control)
3 | AAAGTT | 1.08 fold enrichment (6-mer frequency, TF over GST control) | 1.13 fold enrichment (6-mer frequency, TF over GST control) | 1.09 fold enrichment (6-mer frequency, TF over GST control) | 1.01 fold enrichment (6-mer frequency, TF over GST control) | 1.15 fold enrichment (6-mer frequency, TF over GST control) | 1.08 fold enrichment (6-mer frequency, TF over GST control) | 1.09 fold enrichment (6-mer frequency, TF over GST control) | 1.06 fold enrichment (6-mer frequency, TF over GST control)
4 | CACTAC | 1.33 fold enrichment (6-mer frequency, TF over GST control) | 1.29 fold enrichment (6-mer frequency, TF over GST control) | 1.31 fold enrichment (6-mer frequency, TF over GST control) | 1.14 fold enrichment (6-mer frequency, TF over GST control) | 1.27 fold enrichment (6-mer frequency, TF over GST control) | 1.26 fold enrichment (6-mer frequency, TF over GST control) | 1.26 fold enrichment (6-mer frequency, TF over GST control) | 1.24 fold enrichment (6-mer frequency, TF over GST control)
5 | GCTTTT | 1.16 fold enrichment (6-mer frequency, TF over GST control) | 1.12 fold enrichment (6-mer frequency, TF over GST control) | 1.17 fold enrichment (6-mer frequency, TF over GST control) | 1.09 fold enrichment (6-mer frequency, TF over GST control) | 1.21 fold enrichment (6-mer frequency, TF over GST control) | 1.06 fold enrichment (6-mer frequency, TF over GST control) | 1.15 fold enrichment (6-mer frequency, TF over GST control) | 1.22 fold enrichment (6-mer frequency, TF over GST control)
6 | CGTACC | 1.12 fold enrichment (6-mer frequency, TF over GST control) | 1.13 fold enrichment (6-mer frequency, TF over GST control) | 1.15 fold enrichment (6-mer frequency, TF over GST control) | 1.17 fold enrichment (6-mer frequency, TF over GST control) | 1.1 fold enrichment (6-mer frequency, TF over GST control) | 1.19 fold enrichment (6-mer frequency, TF over GST control) | 1.03 fold enrichment (6-mer frequency, TF over GST control) | 1.16 fold enrichment (6-mer frequency, TF over GST control)
7 | ACACTA | 1.15 fold enrichment (6-mer frequency, TF over GST control) | 1.18 fold enrichment (6-mer frequency, TF over GST control) | 1.1 fold enrichment (6-mer frequency, TF over GST control) | 1.09 fold enrichment (6-mer frequency, TF over GST control) | 1.15 fold enrichment (6-mer frequency, TF over GST control) | 1.09 fold enrichment (6-mer frequency, TF over GST control) | 1.12 fold enrichment (6-mer frequency, TF over GST control) | 1.21 fold enrichment (6-mer frequency, TF over GST control)
